# Measurements published in PubChem BioAssay (Tox21).
# Results filed as inconclusive are left out. Entries that show only a call come without a potency. The source made the active and inactive calls. Calls follow the shape of the dose curve; as a rule, active = well fitted curve in the direction sought with a large enough effect in the repeat runs; inconclusive = weak or mixed curves; inactive = no such curve, though single readings can be large; an effect the other way counts as inactive or inconclusive. Positions of bridges follow the written chain, without caps; N, C: chain ends. Non-standard residues stand in square brackets, D forms with d. Residues, ends and D or L forms follow the SMILES beside them. *: point of attachment. Dab(CH2SO3H) = N[C@@H](CCNCS(=O)(=O)O)C(=O)O; X3 = CC[C@@H](C)CCCCC(=O)*; Dab = NCC[C@H](N)C(=O)O
# Molecular target: Androgen receptor (Homo sapiens) (UniProt P10275)
# Assay: qHTS assay to identify small molecule antagonists of the androgen receptor (AR) signaling pathway using the MDA cell line (AID 743042; also: nearly all actives have a fitted effect of over 55% in size)
# Conditions: MDA-kb2 AR-luc, MMTV luciferase, R1881 antagonist, 16 h; series mostly up to 70.3 µM
# In short: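 MDA-kb2 breast carcinoma cells carrying MMTV-luciferase (AR/GR responsive) were co-treated with compounds and the agonist R1881 for 16 h at 37C. Inhibition read as ONE-Glo luminescence; CellTiter-Fluor fluorescence measured in parallel for cytotoxicity.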
# Potency is read from the fitted curve at half-maximal effect.
# Sequence of Androgen receptor (Homo sapiens) (P10275 whole entry, looked up): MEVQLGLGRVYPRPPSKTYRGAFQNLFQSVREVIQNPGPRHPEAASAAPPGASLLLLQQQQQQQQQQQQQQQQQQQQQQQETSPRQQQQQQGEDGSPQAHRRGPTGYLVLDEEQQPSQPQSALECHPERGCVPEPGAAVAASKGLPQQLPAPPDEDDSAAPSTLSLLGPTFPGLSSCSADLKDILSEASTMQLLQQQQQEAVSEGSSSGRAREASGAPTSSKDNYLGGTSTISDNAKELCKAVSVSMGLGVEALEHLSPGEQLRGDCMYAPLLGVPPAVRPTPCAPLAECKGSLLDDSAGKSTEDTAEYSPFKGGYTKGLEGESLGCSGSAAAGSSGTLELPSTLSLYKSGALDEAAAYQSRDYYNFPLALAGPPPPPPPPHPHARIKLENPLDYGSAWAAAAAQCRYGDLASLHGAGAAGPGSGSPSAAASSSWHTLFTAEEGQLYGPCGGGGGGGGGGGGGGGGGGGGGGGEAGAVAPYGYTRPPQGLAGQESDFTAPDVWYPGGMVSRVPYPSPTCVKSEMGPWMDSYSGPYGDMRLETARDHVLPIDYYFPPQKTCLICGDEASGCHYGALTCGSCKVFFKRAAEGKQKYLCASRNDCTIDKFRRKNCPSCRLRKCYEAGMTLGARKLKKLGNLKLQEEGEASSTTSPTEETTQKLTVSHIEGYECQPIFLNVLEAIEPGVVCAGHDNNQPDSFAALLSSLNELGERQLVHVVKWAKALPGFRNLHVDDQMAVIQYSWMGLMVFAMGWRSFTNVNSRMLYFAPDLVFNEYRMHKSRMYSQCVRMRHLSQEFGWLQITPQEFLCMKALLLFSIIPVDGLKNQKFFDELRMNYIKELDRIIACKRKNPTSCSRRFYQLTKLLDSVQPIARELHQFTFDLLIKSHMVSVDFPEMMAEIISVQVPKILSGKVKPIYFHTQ
row,SMILES,Potency
1,COc1cccc2c1[C@@H]1CN(CCCCn3c(=O)[nH]c4c(sc5ncc(-c6ccccc6)nc54)c3=O)C[C@@H]1CO2,29.8 µM (active)
2,O=P(O)(O)OP(=O)(O)OP(=O)(O)O,inactive
3,NC[C@@H]1CC[C@@H](N)[C@@H](O[C@H]2[C@H](O)[C@@H](O[C@H]3O[C@H](CO)[C@@H](O)[C@H](N)[C@H]3O)[C@H](N)C[C@@H]2N)O1,inactive
4,CN1CC[C@H](c2c(O)cc(O)c3c(=O)cc(-c4ccccc4Cl)oc23)[C@H](O)C1,0.106 µM (active)
5,CC12CCC(C1)C(C)(C)C2=O (configuration not stated),inactive
6,C[C@]12O[C@H](C[C@]1(O)CO)n1c3ccccc3c3c4c(c5c6ccccc6n2c5c31)CNC4=O,2.98 µM (active)
7,CC(C)c1ncc([N+](=O)[O-])n1C,inactive
8,CC[C@H](C)C(=O)O[C@H]1CCC=C2C=C[C@H](C)[C@H](CC[C@@H]3C[C@@H](O)CC(=O)O3)[C@H]21,inactive
9,CN(C)CCc1c[nH]c2ccc(Cn3cncn3)cc12,inactive
10,C/C=C/C1=C(C(=O)O)N2C(=O)[C@@H](NC(=O)[C@H](N)c3ccc(O)cc3)[C@H]2SC1,inactive
11,O=C1C2CC3CC1CC(O)(C3)C2,inactive
12,COC(=O)C[C@](O)(CCCC(C)(C)O)C(=O)O[C@@H]1C(OC)=CC23CCCN2CCc2cc4c(cc2[C@H]13)OCO4 (some centres not stated),0.0211 µM (active)
13,CC[C@@H](C)CCCCC(=O)N[C@@H](CCNCS(=O)(=O)O)C(=O)N[C@H](C(=O)N[C@@H](CCNCS(=O)(=O)O)C(=O)N[C@H]1CCNC(=O)[C@H]([C@@H](C)O)NC(=O)[C@H](CCNCS(=O)(=O)O)NC(=O)[C@H](CCNCS(=O)(=O)O)NC(=O)[C@H](CC(C)C)NC(=O)[C@@H](CC(C)C)NC(=O)[C@H](CCNCS(=O)(=O)O)NC1=O)[C@@H](C)O (X3-[Dab(CH2SO3H)]T[Dab(CH2SO3H)][Dab][Dab(CH2SO3H)][dL]L[Dab(CH2SO3H)][Dab(CH2SO3H)]T; lactam 4-C),inactive

# Test system: not listed separately
# Assay: qHTS assay to identify small molecule antagonists of the thyroid receptor (TR) signaling pathway - cell viability counter screen (AID 743064); also: nearly all actives have a fitted effect of over 50% in size
# Conditions: GH3.TRE-Luc viability, CellTiter-Fluor, 24 h; series mostly up to 70.3 µM
# In short: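 GH3.TRE-Luc cells, 4 h pre-plating; cpd + T3 1 nM final; 37 °C 23.5 h; CellTiter-Fluor 30 min; fluorescence read.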
row,SMILES,Potency
1,CC[C@H]1OC(=O)[C@H](C)C(=O)[C@H](C)[C@@H](O[C@@H]2O[C@H](C)C[C@H](N(C)C)[C@H]2O)[C@](C)(OC)C[C@@H](C)C(=O)[C@H](C)[C@H]2N(CCCCn3cnc(-c4cccnc4)c3)C(=O)O[C@]12C,inactive
2,COc1cccc2c1[C@@H]1CN(CCCCn3c(=O)[nH]c4c(sc5ncc(-c6ccccc6)nc54)c3=O)C[C@@H]1CO2,11.9 µM (active)
3,O=P(O)(O)OP(=O)(O)OP(=O)(O)O,inactive
4,NC[C@@H]1CC[C@@H](N)[C@@H](O[C@H]2[C@H](O)[C@@H](O[C@H]3O[C@H](CO)[C@@H](O)[C@H](N)[C@H]3O)[C@H](N)C[C@@H]2N)O1,inactive
5,CN1CCN(CCCN2c3ccccc3Sc3ccc(Cl)cc32)CC1,6.68 µM (active)
6,CN1CC[C@H](c2c(O)cc(O)c3c(=O)cc(-c4ccccc4Cl)oc23)[C@H](O)C1,0.211 µM (active)
7,NCC(O)CC(=O)O (configuration not stated),inactive
8,CC12CCC(C1)C(C)(C)C2=O (configuration not stated),inactive
9,CN1C(=O)C[C@@H](C(=O)N[C@@H](Cc2cnc[nH]2)C(=O)N2CCC[C@H]2C(N)=O)NC1=O,inactive
10,C[C@]12O[C@H](C[C@]1(O)CO)n1c3ccccc3c3c4c(c5c6ccccc6n2c5c31)CNC4=O,0.188 µM (active)
11,Cc1cc(-c2ccc(N=Nc3ccc4c(S(=O)(=O)O)cc(S(=O)(=O)O)c(N)c4c3O)c(C)c2)ccc1N=Nc1ccc2c(S(=O)(=O)O)cc(S(=O)(=O)O)c(N)c2c1O,inactive
12,CN(C)CCc1c[nH]c2ccc(Cn3cncn3)cc12,inactive
13,O=C1C2CC3CC1CC(O)(C3)C2,inactive
14,CCCCCCCCCC[N+](C)(CCCCCCCCCC)CCC[Si](OC)(OC)OC,21.7 µM (active)

# Test system: not listed separately
# Assay: qHTS assay to identify small molecule antagonists of the thyroid receptor (TR) signaling pathway (AID 743065); also: nearly all actives have a fitted effect of over 55% in size
# Conditions: GH3.TRE-Luc, T3-stimulated luciferase inhibition, 23.5 h; series mostly up to 70.3 µM
# In short: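 GH3.TRE-Luc rat pituitary cells (two TREs driving luciferase) were dosed with compound, then stimulated with 1 nM T3 (final) for 23.5 h at 37 C. ONE-Glo luminescence was the read-out, with CellTiter-Fluor fluorescence as the cytotoxicity counter-screen.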
row,SMILES,Potency
1,CC[C@H]1OC(=O)[C@H](C)C(=O)[C@H](C)[C@@H](O[C@@H]2O[C@H](C)C[C@H](N(C)C)[C@H]2O)[C@](C)(OC)C[C@@H](C)C(=O)[C@H](C)[C@H]2N(CCCCn3cnc(-c4cccnc4)c3)C(=O)O[C@]12C,inactive
2,COc1cccc2c1[C@@H]1CN(CCCCn3c(=O)[nH]c4c(sc5ncc(-c6ccccc6)nc54)c3=O)C[C@@H]1CO2,10.6 µM (active)
3,NC[C@@H]1CC[C@@H](N)[C@@H](O[C@H]2[C@H](O)[C@@H](O[C@H]3O[C@H](CO)[C@@H](O)[C@H](N)[C@H]3O)[C@H](N)C[C@@H]2N)O1,inactive
4,CC(=O)OCC(=O)[C@@]1(O)CC[C@H]2[C@@H]3CCC4=CC(=O)CC[C@]4(C)C3=CC[C@@]21C,inactive
5,CN1CCN(CCCN2c3ccccc3Sc3ccc(Cl)cc32)CC1,6.68 µM (active)
6,CN1CC[C@H](c2c(O)cc(O)c3c(=O)cc(-c4ccccc4Cl)oc23)[C@H](O)C1,0.15 µM (active)
7,COc1c(Br)cc(Br)c(C)c1Br,inactive
8,CC12CCC(C[N+](C)(CCC[N+](C)(C)C)C1)C2(C)C (configuration not stated),inactive
9,O=C1c2c(O)cccc2[C@H]([C@@H]2O[C@H](CO)[C@@H](O)[C@H](O)[C@H]2O)c2cc(CO)cc(O)c21,inactive
10,NCC(O)CC(=O)O (configuration not stated),inactive
11,CC12CCC(C1)C(C)(C)C2=O (configuration not stated),inactive
12,CN1C(=O)C[C@@H](C(=O)N[C@@H](Cc2cnc[nH]2)C(=O)N2CCC[C@H]2C(N)=O)NC1=O,inactive
13,NC[C@H]1O[C@H](O[C@H]2[C@H](O)[C@@H](O[C@H]3O[C@H](CO)[C@@H](O)[C@H](N)[C@H]3O)[C@H](N)C[C@@H]2N)[C@H](N)C[C@@H]1O,inactive
14,NCC[C@H](O)C(=O)N[C@@H]1C[C@H](N)[C@@H](O[C@H]2O[C@H](CN)CC[C@H]2N)[C@H](O)[C@H]1O[C@H]1O[C@H](CO)[C@@H](O)[C@H](N)[C@H]1O,inactive
15,C=CC[N@@+]12CC[C@@]34c5ccccc5N5/C=C6/[C@H]7C[C@H]8[C@@]9(CC[N@@+]8(CC=C)C/C7=C/CO)c7ccccc7N(/C=C(/[C@@H](C[C@@H]31)/C(=C\CO)C2)[C@H]54)[C@@H]69,inactive
16,CC(C)Cc1ccc([C@H](C)C(=O)O)cc1,inactive
17,FC(F)(F)C(F)(F)C(F)(F)C(F)(F)C(F)(F)F,inactive
18,COc1ccc(/C=N/NC(=O)c2ccncc2)c(C(=O)O)c1OC,inactive
19,C[C@]12O[C@H](C[C@]1(O)CO)n1c3ccccc3c3c4c(c5c6ccccc6n2c5c31)CNC4=O,0.188 µM (active)
20,Cc1cc(-c2ccc(N=Nc3ccc4c(S(=O)(=O)O)cc(S(=O)(=O)O)c(N)c4c3O)c(C)c2)ccc1N=Nc1ccc2c(S(=O)(=O)O)cc(S(=O)(=O)O)c(N)c2c1O,23.7 µM (active)
21,O=C1C2CC3CC1CC(O)(C3)C2,inactive
22,CC[C@@H](C)CCCCC(=O)N[C@@H](CCNCS(=O)(=O)O)C(=O)N[C@H](C(=O)N[C@@H](CCNCS(=O)(=O)O)C(=O)N[C@H]1CCNC(=O)[C@H]([C@@H](C)O)NC(=O)[C@H](CCNCS(=O)(=O)O)NC(=O)[C@H](CCNCS(=O)(=O)O)NC(=O)[C@H](CC(C)C)NC(=O)[C@@H](CC(C)C)NC(=O)[C@H](CCNCS(=O)(=O)O)NC1=O)[C@@H](C)O (X3-[Dab(CH2SO3H)]T[Dab(CH2SO3H)][Dab][Dab(CH2SO3H)][dL]L[Dab(CH2SO3H)][Dab(CH2SO3H)]T; lactam 4-C),inactive
23,CCC(NC(C)C)C(O)c1ccc(O)c(O)c1 (configuration not stated),inactive
24,CCCCCCCCCC[N+](C)(CCCCCCCCCC)CCC[Si](OC)(OC)OC,21.7 µM (active)
25,O=C1CCC(c2ccc(-n3ccnc3)cc2)=NN1,inactive
